Data from PMC5540273 (PLoS ONE, 2017).

Tests used:
Settings in all cases: concentration: 1 μM, replicates: in singlicate; n = 1
[1] = system: CSNK1G1
[2] = system: CSNK1G2
[3] = system: CSNK1G3
[4] = system: CSNK2A1
[5] = system: CSNK2A2
[6] = system: T1, CTK
T1 construct: gene MATK

[7] = system: DAPK1
[8] = system: DAPK2
[9] = system: DAPK3
[10] = system: T2, DCAMKL1
T2 construct: gene DCLK1

[11] = system: T3, DCAMKL2
T3 construct: gene DCLK2

[12] = system: T4, DCAMKL3
T4 construct: gene DCLK3

[13] = system: DDR1
[14] = system: DDR2
[15] = system: T5, DLK
T5 construct: gene MAP3K12

[16] = system: T6, DMPK2
T6 construct: gene CDC42BPG

[17] = system: DMPK
[18] = system: T7, DRAK1
T7 construct: gene STK17A

[19] = system: T8, DRAK2
T8 construct: gene STK17B

[20] = system: DYRK1A
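Also: KINOMEscan kinase panel screen.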

Row | SMILES | %Inh [1] [%] | %Inh [2] [%] | %Inh [3] [%] | %Inh [4] [%] | %Inh [5] [%] | %Inh [6] [%] | %Inh [7] [%] | %Inh [8] [%] | %Inh [9] [%] | %Inh [10] [%] | %Inh [11] [%] | %Inh [12] [%] | %Inh [13] [%] | %Inh [14] [%] | %Inh [15] [%] | %Inh [16] [%] | %Inh [17] [%] | %Inh [18] [%] | %Inh [19] [%] | %Inh [20] [%]
1 | Cc1ccc(F)c(C(=O)Nc2cccc(-c3nn4ccccc4c3-c3ccnc(Nc4cccc(F)c4)n3)c2)c1F [GSK361061] | 10 | 12 | 27 | 20 | 10 | 27 | 0 | 10 | 14 | 0 | 13 | 70 | 100 | 87 | 7 | 85 | 13 | 0 | 0 | 11
2 | COc1cc2c(cc1OCCN1CCNCC1)ncc1c3ccc(C#N)cc3[nH]c21 | 0 | 0 | 4 | 63 | 92.4 | 15 | 14 | 4 | 4 | 38 | 3 | 4 | 0 | 1 | 85 | 0 | 5 | 99.5 | 99.6 | 93.1
3 | COc1ccc(Nc2nccc(NCCNC(=O)c3cc4ccccc4s3)n2)cc1 [GSK1379896] | 54 | 0 | 27 | 0 | 15 | 0 | 4 | 2 | 0 | 10 | 0 | 0 | 0 | 15 | 0 | 0 | 0 | 0 | 0 | 0
4 | COc1ccc(Nc2nccc(N3CCC(NC(=O)Nc4cccc(OC)c4)C3)n2)cc1 (stereo not shown) [GSK1379742] | 13 | 0 | 20 | 6 | 0 | 0 | 0 | 0 | 0 | 0 | 0 | 13 | 8 | 24 | 46 | 0 | 0 | 8 | 0 | 4
5 | Clc1ccc(-c2nn3ncccc3c2-c2ccnc(Nc3ccc4c(c3)OCCO4)n2)cc1 [GW829116] | 0 | 42 | 23 | 0 | 8 | 36 | 0 | 0 | 0 | 7 | 0 | 0 | 98.5 | 95.9 | 0 | 92.9 | 0 | 0 | 0 | 0
6 | Cc1cccc(Nc2nc(N[C@H]3CCNC3)ncc2C(N)=O)c1.Cl [GSK2197149] | 14 | 11 | 15 | 52 | 0 | 13 | 69 | 51 | 22 | 16 | 30 | 0 | 0 | 0 | 35 | 4 | 0 | 53 | 22 | 24
7 | CCS(=O)(=O)c1ccc(OC)c(Nc2nccc(-c3c(-c4cccc(NC(=O)c5c(F)cccc5F)c4)nn4ncccc34)n2)c1 [GSK326180] | 15 | 4 | 15 | 0 | 0 | 0 | 9 | 0 | 9 | 3 | 0 | 1 | 90 | 8 | 0 | 78 | 0 | 0 | 1 | 12
8 | Cc1cccc(NC(=O)Nc2ccc(Oc3ncnc4ccn(C)c34)cc2)c1 | 0 | 10 | 5 | 0 | 0 | 0 | 0 | 0 | 0 | 45 | 0 | 0 | 99.3 | 98.7 | 0 | 0 | 0 | 0 | 0 | 0
9 | COc1cc(Nc2nccc(N3CCC(NC(=O)c4cc5ccccc5s4)C3)n2)cc(OC)c1OC (stereo not shown) [GSK1379760] | 9 | 13 | 8 | 27 | 0 | 0 | 54 | 20 | 1 | 13 | 14 | 0 | 0 | 39 | 31 | 5 | 0 | 0 | 0 | 0
10 | CN1CCN(Cc2cccc(-c3ccc4c(Nc5ccc(Oc6ccccc6)cc5)ccnc4c3)c2)CC1 [GW578342] | 18 | 1 | 2 | 0 | 0 | 0 | 100 | 6 | 25 | 13 | 1 | 59 | 9 | 33 | 41 | 0 | 0 | 10 | 0 | 1
11 | COc1cc(Nc2ncc3c(C)nc(-c4cc5ccccc5[nH]4)n3n2)cc(OC)c1OC [GW869516] | 21 | 0 | 29 | 96.4 | 99.7 | 0 | 0 | 0 | 11 | 17 | 0 | 0 | 52 | 52 | 22 | 0 | 0 | 30 | 10 | 85
12 | Cc1ccc(S(=O)(=O)Nc2ccc(Nc3nccc(Nc4cccc5[nH]ncc45)n3)cc2)cc1 [GSK581271] | 0 | 0 | 7 | 0 | 0 | 0 | 0 | 0 | 5 | 12 | 5 | 21 | 82 | 36 | 0 | 0 | 0 | 61 | 7 | 16
13 | COc1cccc(NC(=O)NC2CCN(c3ccnc(Nc4cc(OC)c(OC)c(OC)c4)n3)C2)c1 (stereo not shown) [GSK1379763] | 0 | 0 | 14 | 12 | 7 | 0 | 5 | 0 | 17 | 0 | 0 | 0 | 22 | 24 | 46 | 27 | 0 | 0 | 0 | 0
14 | Fc1ccc(-c2ncn(C3CCNCC3)c2-c2ccnc(Oc3ccc(-c4ccccc4)cc3)n2)cc1 [SB-245391] | 30 | 78 | 49 | 0 | 7 | 37 | 14 | 5 | 22 | 10 | 3 | 18 | 2 | 10 | 7 | 86 | 5 | 0 | 15 | 0
15 | Cn1cc(-c2[nH]c3cc(NC(=O)[C@H](N)C4CCCCC4)cc4c3c2C=NNC4=O)cn1 | 0 | 0 | 2 | 68 | 77 | 0 | 99.8 | 98.7 | 99.7 | 46 | 24 | 99.4 | 0 | 39 | 94.8 | 0 | 82 | 99.6 | 99.9 | 79
16 | Cc1occc1-c1ncc(OC[C@@H](N)Cc2c[nH]c3ccccc23)cc1-c1ccc2[nH]nc(C)c2c1.O=C(O)C(F)(F)F [GSK682037] | 76 | 95.5 | 93.7 | 0 | 8 | 0 | 0 | 0 | 2 | 10 | 14 | 0 | 0 | 5 | 1 | 67 | 95 | 0 | 0 | 15
17 | NCCCC(NC(=O)c1cc(Br)c(-c2ccnc3[nH]ccc23)s1)c1ccccc1.O=C(O)C(F)(F)F.O=C(O)C(F)(F)F (stereo not shown) [GSK1287544] | 57 | 97.2 | 94.8 | 27 | 20 | 0 | 0 | 0 | 0 | 8 | 3 | 0 | 0 | 2 | 17 | 94.2 | 28 | 61 | 0 | 48
